Pf apPOL inh = Pf-apPOL inhibitors, biochemical, fluorescence | Plasmodium falciparum apicoplast DNA polymerase (apPOL) | Recombinant Pf-apPOL, molecular beacon fluorescence, 1.5 h | inhibition, % at 10 µM | actives 0.25% (n = 210,000) | AID 1794808, 2022
mHTT-CaM PPI inh = mutant huntingtin-calmodulin interaction inhibitors – biochemical, AlphaScreen, primary screen. AlphaScreen His-mHTT/GST-CaM binding, luminescence. P42858. inhibition, % at 15 µM. AID 1671202, 2021. actives 3.6% (n = 190,000)
Of the large screens only hits and unclear results are named; the others gave an inactive call; ! = not confirmed by another sample. In the library only some 3.5% were active in any assay of this set; here they are far more common. No stated cut-off is given here; in the data, active means inhibition above about 50%; inactive means the rest.

O=C(COc1nsnc1N1CCOCC1)Nc1ccc(Br)cc1	none
O=C(Nc1ccccc1F)c1cnc(-c2ccccc2)nc1-c1ccncc1	none
COc1ccc(OC)c(C2=NOC(C(=O)Nc3ccc(C#N)cc3)C2)c1 (centres undefined)	none
COc1ccc(OC)c(CN2CCc3nc(N4CCCC4)ncc3C2)c1	none
Cc1c(C(=O)N2CCC(c3nnc(C(C)C)o3)CC2)cnn1-c1ccccc1	none
O=C(Nc1cccn2cnnc12)c1ccccc1C(F)(F)F	none
Cn1ccc2c(-c3cccc4ccccc34)cc3c(c21)C1CCC3O1 (centres undefined)	none
O=C(c1ccc(N2CCN(c3ccccn3)CC2)c([N+](=O)[O-])c1)N1CCN(c2ccccn2)CC1	none
O=C1C(=O)N(Cc2ccc(Cl)cc2)c2ccc(S(=O)(=O)N3CCOCC3)cc21	mHTT-CaM PPI inh 92
CCOc1ccccc1C(=O)n1cc(Cl)cn1	Pf apPOL inh 98!
CC1=C(C(=O)Nc2ccc(C)cn2)C(c2ccc(Cl)cc2Cl)C2=C(CCCC2=O)N1 (centres undefined)	none
CCOCCCNC(=O)c1nc(-c2cccc(F)c2)n2c1CCCCC2	none
Cc1nccn1CC1CCN(C(=O)CCSc2ccccc2)CC1	none
Fc1ccccc1-c1nc(-c2cccc(-c3ccn[nH]3)c2)no1	none
N#CCSc1nc(NCc2ccco2)c2ccccc2n1	none
COC(=O)c1ccc(CS(=O)(=O)C(Cl)(Cl)Cl)o1	none (no result: mHTT-CaM PPI inh)
c1ccc(-c2[nH]nc(-c3cccnc3)c2-c2nc3ccccc3[nH]2)cc1	none
CCc1nnc(NC(=O)c2ccc(S(=O)(=O)N3CCc4ccccc4C3)cc2)o1	mHTT-CaM PPI inh 55.0
Cc1ccccc1-n1[nH]c(C)c(C=Nc2ccc([N+](=O)[O-])cc2)c1=O	none
O=C(N/C(=C\c1ccc(Br)cc1)c1nc2ccccc2o1)c1ccco1	mHTT-CaM PPI inh 94
COCCCN1COc2ccc3c(=O)c(Oc4ccc(OC)cc4)c(C(F)(F)F)oc3c2C1	none
COc1ccccc1CCC(=O)N1CCc2c(nc3cc(-c4ccccc4)[nH]n3c2=O)C1	mHTT-CaM PPI inh 59
Nc1nc2ccccc2n1CCOc1ccc(Cl)cc1	none
N#Cc1c(NC(=O)c2cc3ncc(Br)cn3n2)sc2c1CCCC2	none
COc1ccccc1N=Cc1[nH]c2ccc(Br)c(Cl)c2c1O	none
O=C(CSc1n[nH]c(-c2ccncc2)n1)c1ccc(O)c(O)c1	mHTT-CaM PPI inh 84!
CCc1nccn1Cc1nc(-c2ccccc2C)no1	none
CC(C)C(=O)NC(c1ccc(N(C)C)cc1)c1ccc2cccnc2c1O (centres undefined)	mHTT-CaM PPI inh 100.0
CCC(=O)NC(c1cccs1)c1cc([N+](=O)[O-])c2cccnc2c1O (centres undefined)	mHTT-CaM PPI inh 100
Cc1ccc(-c2ncc(C(=O)Nc3ccc(Cl)cc3)c(-c3ccncc3)n2)cc1	Pf apPOL inh 65
O=C1NC(c2ccc(Br)cc2)=C(c2ccccc2)C1=O	mHTT-CaM PPI inh 53
COc1cc(C=C2SC(=S)N(c3cccc(O)c3)C2=O)ccc1O	mHTT-CaM PPI inh 81
O=C(c1ccccc1Cl)N1CCC2(CC1)NC(=O)N(Cc1ccc(F)cc1)C2=O	none
O=[N+]([O-])c1ccc2[nH]c3c(c2c1)CCCC3NC1Cc2ccccc2C1 (centres undefined)	mHTT-CaM PPI inh 93
COc1ccc(S(=O)(=O)N=C2C=CC(=O)c3ccccc32)cc1	mHTT-CaM PPI inh 98
COc1cccc(-c2nc(C3CCN(C(=O)c4ccc(C(F)(F)F)cc4)CC3)no2)c1	mHTT-CaM PPI inh 86.4
O=C(CN1C(=O)C(c2ccc(F)cc2)=NC12CCCCC2)Nc1ccc(F)c(Cl)c1	mHTT-CaM PPI inh 95
Cc1ccc(C(=O)N2CCC(c3nc(CNC(=O)C4CCC4)cs3)CC2)c(C)c1	none
CSC(NCc1cccnc1)=C(C#N)S(=O)(=O)c1ccc(Cl)cc1	none (no result: mHTT-CaM PPI inh)
O=C(Cn1nnc2ccccc21)c1ccc([N+](=O)[O-])cc1	none
CC1(C(=O)N2CCCc3ccccc32)Cc2ccccc2C(=O)O1 (centres undefined)	none
COc1ccc2c(c1)CN(Cc1ccc(F)cc1)CO2	none
Nc1nc(NC(=O)c2ccc(F)cc2)nn1-c1ccccc1	Pf apPOL inh 65
COc1cccc(Nc2nc(-c3cc(C)ccc3C)cs2)c1	mHTT-CaM PPI inh 63
CCn1c(SCC(=O)Nc2ncc3c(n2)CC(c2ccco2)CC3=O)nnc1-c1ccncc1 (centres undefined)	none
COc1cc(OC)c(OC)cc1CN1CCc2nc(N3CCC(C)CC3)ncc2C1	none
O=C(COc1ccc(Br)cc1Cl)NC1CCCC1	none
O=c1c2c(nc3cc[nH]n13)CN(S(=O)(=O)c1ccc3c(c1)CCC3)CC2	none
O=C1NC(=Nc2ccccc2)S/C1=C/c1ccc(O)c(O)c1	none
Cc1ccc2[nH]c3c(c2c1)CN(C)CC3	none
Cc1ccc(C)c(C(=O)N2CCc3c(c(-c4nc(Cc5ccccc5)no4)nn3C)C2)c1	none
CC(=O)c1ccc(NC(=O)CN2CCN(Cc3nc(C(C)(C)C)cs3)CC2)cc1	none
C1=CC(=C(c2ccccc2)c2ccccc2)C=C1	none (no result: mHTT-CaM PPI inh)
O=C1CCCC(=O)N1c1ccc(N2CCN(c3cccc(C(F)(F)F)c3)CC2)c([N+](=O)[O-])c1	none
